# Screening results as filed in PubChem.
# AMA1 RON2 block = disrupts binding of P. falciparum AMA1 to RON2. hit rate 0.2% among 360,000. AlphaScreen AMA1-biotinylated RON2 peptide binding. Potency, µM (highest dose often 58.2 µM), for the others: at the top dose activity change, negative = inhibition, usual class: inhibitors;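 note: 0% = vehicle wells and -100% = peptide control; nearly all actives have a fitted effect of over 45% in size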
#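 AMA1 (3D7) with his tag at 25 nM final met compounds first, then biotinylated RON2 peptide at 25 nM; detection used donor plus acceptor beads, 10 µg/mL apiece, read by AlphaScreen after 30 min at room temperature.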
# AmpC no deterg = inhibitors of E. coli AmpC beta-lactamase without detergent; Potency, µM (highest dose often 57.1 µM), inactives show top-dose activity change, negative = inhibition, usual class: inhibitors; AmpC nitrocefin hydrolysis, absorbance 480 nm, 0.0001% Triton; hit rate 0.52% among 330,000; P00811; AID 485341;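 note: plate controls were no compound for no effect and no enzyme for full effect; nearly all actives have a fitted effect of over 20% in size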
# Target sequence (P00811 whole entry, looked up): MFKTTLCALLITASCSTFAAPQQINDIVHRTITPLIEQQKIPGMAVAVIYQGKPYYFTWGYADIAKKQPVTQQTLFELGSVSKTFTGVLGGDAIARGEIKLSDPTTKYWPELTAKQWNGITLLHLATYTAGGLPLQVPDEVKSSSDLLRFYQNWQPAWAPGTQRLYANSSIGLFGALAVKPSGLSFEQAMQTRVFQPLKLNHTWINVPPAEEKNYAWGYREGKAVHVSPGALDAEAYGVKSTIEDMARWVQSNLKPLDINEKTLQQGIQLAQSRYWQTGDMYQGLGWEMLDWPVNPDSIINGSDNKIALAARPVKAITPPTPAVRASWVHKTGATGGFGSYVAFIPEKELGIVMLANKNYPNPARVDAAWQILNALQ
#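 20 mM phosphate pH 7.0 + 0.01% (detergent screen) or 0.0001% Triton X-100; 5.3 nM AmpC reagent; cpd preinc 15 min RT; nitrocefin (800 uM stock) to start; A480 q20 s × 4 min; Activity was normalised to no-enzyme and no-compound control wells.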
# RE007 growth inh = less growth of the S. pombe RE007 Vpr strain | S. pombe RE007 Vpr strain, BacTiter-Glo ATP luminescence, 24 h | Potency, µM (titrated, usually from 92.2 µM), for the others: top-dose activity change, negative = less growth, usual class: inhibitors | hit rate 0.21% among 360,000; active = well fitted falling curve with a large enough effect; inconclusive = small, poorly fitted or top-dose-only effect; inactive = no such curve, though single readings can be large or run the other way; note: nearly all actives have a fitted effect of over 50% in size
#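 Fission yeast strain RE007, carrying one chromosomally integrated HIV-1 vpr copy, was seeded at OD 0.01 in PMG+AL medium with 23 nL pinned compound. After 24 h at 30 °C and 99% humidity, viability was read by BacTiter-Glo luminescence.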
# AmpC detergent = inhibitors of E. coli AmpC beta-lactamase with detergent | hit rate 0.041% among 370,000 | AmpC hydrolysis of nitrocefin, absorbance 480 nm, 0.01% Triton | P00811 | AID 485294 | Potency, µM (top dose mostly 114 µM), for the others: at the top dose activity change, negative = inhibition, most hits filed as inhibitors;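 note: 0% = no-compound wells and -100% = no-enzyme wells; nearly all actives have a fitted effect of over 25% in size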
#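 AmpC (5.3 nM in the dispensed reagent) in 20 mM phosphate pH 7.0 with 0.01% (detergent screen) or 0.0001% Triton X-100 was preincubated with compounds for 15 min at room temperature. Nitrocefin was then added from an 800 uM solution, and hydrolysis was followed at 480 nm.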
# * marks the source's active call; other numbers are inactive results; u = inconclusive; x = no result given; [ ] = dose if it differs, or a comment. Shown are actives, neighbours in structure and some others; about 0.79% of the full set was active somewhere. Unless noted, calls come from the whole dose curve; as a rule, active = well fitted curve in the direction sought with a large enough effect; inconclusive = small, poorly fitted or top-dose-only effect, or another doubt; inactive = no such curve, though single readings can be large; an effect the other way counts as inactive or inconclusive. Unless noted, % is set by controls: 0 for no effect and ±100 for the full control effect; potency is the fitted concentration of half-maximal effect.
SMILES,AMA1 RON2 block,AmpC no deterg,RE007 growth inh,AmpC detergent
Cc1[nH]c2ccccc2c1C1=CC(=O)C=CC1=O,-29%,x,25µM*,x
O=C(c1ccccc1)c1coc2c1C(=O)c1ccccc1C2=O,11%,-14%,u,-6%
O=C(Oc1cccc2cccnc12)c1ccco1,0%,-14%,28µM*,-2%
O=C(O)c1cc(O)c2c(c1)[C@H]([C@H]1c3cc(C(=O)O)cc(O)c3C(=O)c3c(O[C@@H]4O[C@H](CO)[C@@H](O)[C@H](O)[C@H]4O)cccc31)c1cccc(OC3O[C@H](CO)[C@@H](O)[C@H](O)[C@H]3O)c1C2=O (some centres not stated),0.89µM*,1µM*,21%[18.4 µM],4%
O=S(=O)(NCCc1csc2nc(-c3ccccc3)nn12)c1cc(F)ccc1F,x,x,x,1%
S=C1NC2=C(CCC/C2=C\c2ccc(Cl)cc2)C(c2ccc(Cl)cc2)N1 (configuration not stated),38%,-53%,5%,0%
COc1cc(OC)c(N(C)S(=O)(=O)c2cccc(C(=O)OCC(=O)c3c[nH]c4ccccc34)c2)cc1Cl,18%,4µM*,5%,u
O=C(Nc1ccc(Cl)c(Cl)c1)c1ccc(Cn2c(=O)[nH]c3ccsc3c2=O)cc1,1%,-30%,14%,u
CN(C)c1ccc(C(CNS(=O)(=O)c2ccc(F)c(F)c2)c2c[nH]c3ccccc23)cc1 (configuration not stated),14µM*,-40%,11%,-5%
CCCCCCn1c(=O)c(F)cn(Cc2ccc(OC)c([N+](=O)[O-])c2)c1=O,-9%,0.14µM*,2%,2%
COc1ccc(-c2cc3nc(C)c(CCC(=O)Nc4ccccc4C(C)=O)c(C)n3n2)c(OC)c1,x,x,x,2%
COc1ccc(CC(=O)N2CCc3cc(OC)c(OC)cc3C2COc2ccc(F)cc2)cc1 (configuration not stated),x,x,x,-2%
CNC(=S)N1N=C(c2ccc(C)cc2)CC1c1ccc(N(C)C)cc1 (configuration not stated),28µM*,22%,23%,0%
CCOc1ccc(NC(=O)CC2C(=O)OCCN2CC)cc1 (configuration not stated),x,x,x,-2%
O=C1CC(Sc2nnnn2-c2ccccc2)C(=O)N1c1cccc(Cl)c1 (configuration not stated),3%,u,7.1µM*,-2%
Cc1cc(C(=O)CSc2nc3ccccc3[nH]2)c(C)n1Cc1ccco1,-22%,-56%,2%,-13%
Cn1c(=O)c2c(-c3ccc(C(C)(C)C)cc3)n(N3CCOCC3)cc2n(C)c1=O,2%,-10%,15%,35µM*
O=C(Nc1ccc(C(F)(F)F)cc1)C1(c2cccs2)CCOCC1,x,x,x,1%
CCN1C(=O)C(Cc2nc3ccccc3c(=O)n2-c2cccc(C)c2)c2ccccc21 (configuration not stated),x,x,x,-3%
Cc1cc(C(=O)OCC(=O)Nc2sc3c(c2C#N)CCC(C)C3)c2ccccc2n1 (configuration not stated),-8%,14µM*,-13%,2%
O=[N+]([O-])c1cccc(S(=O)(=O)c2ccc(N3CCCCC3)c([N+](=O)[O-])c2)c1,-30%,-44%,-9%,-5%
Cc1cc(C)c(S(=O)(=O)ON2C(=O)c3ccccc3C2=O)cc1C,-6%,-36%,-1%,50µM*
CN(C1=C(N2CCOCC2)C(=O)c2ccccc2C1=O)c1ccccc1,16µM*,-4%,u,-5%
NC1=C(Cl)C(=O)c2ccccc2C1=O,2%,x,25µM*,x
Cc1ccc2nc(-c3ccc(SCC(=O)Nc4ccc5c(c4)OCCO5)nc3)[nH]c2c1,-1%,-27%,2%,u
SMILES,AMA1 RON2 block,AmpC no deterg,RE007 growth inh,AmpC detergent
CN1c2ccc([N+](=O)[O-])cc2N(C)C1(C)c1ccccc1 (configuration not stated),13µM*,-39%,3%,1%
C/C=C/c1cc(CN2CCN(c3ccc(OC)cc3)CC2)c(O)c(OC)c1,22µM*,82%,-9%,2%
COc1cc(OC)c(NC(=O)CCn2cnc3onc(-c4ccc(F)cc4)c3c2=O)cc1Cl,x,x,x,-3%
COc1ccc(/C=N/NC(=O)c2ccccc2O)cc1Cn1cc([N+](=O)[O-])cn1,57%,6.3µM*,25%,-5%
CCCOc1ccc(OC(=O)c2c(-c3ccccc3Cl)noc2C)cc1,x,x,x,-1%
COc1cc(Cl)c(C)cc1NC(=O)CSc1sc2c(O)cc(=O)[nH]c2c1C#N,-8%,1.6µM*,20%,-4%
Cc1ccc(-c2nc3cc(N)ccc3o2)cc1,-4%,5%,-23%,4%
O=Nc1c(-c2c(O)[nH]c3cc(Br)ccc23)[nH]c2ccccc12,10µM*,5.6µM*,8%[18.4 µM],u
O=C(CN1CCN(C(=O)c2cccc(-n3cnnn3)c2)CC1)Nc1ccccc1Cl,-26%,54%,3%,u
Cc1c(Cl)cccc1NC(=O)CSc1ncc2c(n1)-c1ccccc1N(C)S2(=O)=O,x,x,x,0%
NS(=O)(=O)c1cccc(NS(=O)(=O)c2ccc(/C=C/C(=O)OCC(=O)c3ccccc3)cc2)c1,-1%,3.5µM*,-18%,-14%
Cc1ccc(-c2cc(C(F)F)nc(NCC3CCCO3)n2)cc1 (configuration not stated),32%,25%,20µM*,-8%
N#C/C(=C(/O)COC(=O)CSc1ccc(Cl)cc1)c1nc2ccccc2[nH]1,50%,-52%,9%,-3%
CCOc1cc(CNCCSc2nnnn2C)cc(Cl)c1OCc1ccc(Cl)cc1,x,x,x,-5%
Cc1cc2[nH]c(=O)c(=O)[nH]c2cc1S(=O)(=O)N1CCN(c2cccc(Cl)c2)CC1,-1%,-53%,-6%,-14%
CC(=O)c1c2c3c(cccc3n(C)c1=O)C(=O)c1ccccc1-2,-10%,-18%,-2%,-4%
Cc1cc(C)c(NS(=O)(=O)c2ccc(-c3cnc(C4CC4)o3)cc2)c(C)c1,x,x,x,-8%
N#Cc1ccc(C=NN2CCCCCC2)cc1,28µM*,x,-10%,x
NC(=O)C1CCN(C(=O)c2ccc3c(c2)N(Cc2cccc(Cl)c2)C(=O)c2ccccc2S3(=O)=O)CC1,x,x,x,-5%
O=C(N1CCOCC1)n1cnc2ccccc21,1%,-4%,-13%,-9%
CCn1nc(C)cc1-c1nnc(Sc2ncc([N+](=O)[O-])s2)n1C,-4%,-40%,35µM*,u
CC(C)CCNC(=O)Cn1cc2c(n1)CCCCC2,-6%,45µM*,14%,u
CCc1ccc(S(=O)(=O)NCCc2csc(-c3cccnc3)n2)s1,12%,35µM*,-10%,3%
O=C(C(=O)c1cc(Br)ccc1O)c1cc(Br)ccc1O,-6%,x,-3%,x
CC(C)=CCc1c2c(c3occ(-c4ccc(O)cc4)c(=O)c3c1O)C=CC(C)(C)O2,0%,16µM*,-11%,-1%
O=C(Cc1cccc([N+](=O)[O-])c1)NCc1nc2cccnc2n1Cc1ccc(F)cc1,x,x,x,-2%
O=C(NC1CCCc2ccccc21)c1ccc(=O)[nH]c1 (configuration not stated),0%,9%,10%,-11%
Cc1cccc2c1N(C)C(=O)C2=O,3%,-7%,3%,3%
Cc1ccccc1OCCCCn1c(-c2ccc(Cl)cc2)nc2ccccc2c1=O,x,x,x,-2%
